This is a sample that favours compounds with a hit; in the whole collection about 0.34% have one here.
Vif-A3F inh = blocks the Vif interaction with APOBEC3F | HeLa A3F-eYFP + Vif (tagged APOBEC3F with the HIV-1 protein that degrades it), YFP fluorescence increase | Potency, µM (top dose mostly 46.1 µM) | 390,000 tested, 0.2% active; note: nearly all actives have a fitted effect of over 65% in size
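HeLa cells stably expressing Vif plus C-terminally eYFP-tagged A3F were seeded, incubated overnight at 37 deg C, dosed with compound, incubated overnight again at 37 deg C. Yellow fluorescence (Ex 488/Em 500-530) reported blocked Vif-mediated A3F-eYFP degradation.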
Vif-A3G inh = inhibitors of Vif-APOBEC3G interaction; HeLa A3G-eYFP + Vif (tagged APOBEC3G with the HIV-1 protein that degrades it), YFP fluorescence, overnight; 410,000 tested, 0.076% active; Q9HC16; Potency, µM (highest dose often 46.1 µM), usual class: inhibitors; AID 602310; note: nearly all actives have a fitted effect of over 60% in size
Target sequence (Q9HC16 whole entry, looked up): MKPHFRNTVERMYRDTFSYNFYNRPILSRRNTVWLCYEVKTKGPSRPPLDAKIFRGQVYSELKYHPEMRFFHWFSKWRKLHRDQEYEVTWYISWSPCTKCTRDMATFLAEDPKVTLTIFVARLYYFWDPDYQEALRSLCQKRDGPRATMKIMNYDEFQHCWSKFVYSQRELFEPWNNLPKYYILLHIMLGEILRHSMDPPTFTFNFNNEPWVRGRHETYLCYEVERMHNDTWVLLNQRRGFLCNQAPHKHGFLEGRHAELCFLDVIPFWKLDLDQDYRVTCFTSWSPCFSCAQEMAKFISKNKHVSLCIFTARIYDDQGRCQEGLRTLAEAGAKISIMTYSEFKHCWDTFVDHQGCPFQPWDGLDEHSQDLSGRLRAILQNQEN
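Read-out is eYFP fluorescence (Ex 488/Em 500-530) from Vif-expressing HeLa A3G-eYFP cells; more signal means A3G escaped Vif-mediated degradation. Cells plated overnight, compound pinned in, incubated overnight at 37 deg C.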
Epigenetic reg = derepresses silenced GFP reporter in murine cells | murine LDR cells, GFP reporter derepression, 30 h | Potency, µM (highest dose often 53.9 µM), hits mostly activators | 280,000 tested, 0.2% active; note: nearly all actives have a fitted effect of over 60% in size
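Derepression of a silenced CMV-GFP reporter in murine LDR cells is scored by enumerating GFP-positive cells with a laser-scanning microplate cytometer after 30 hours of treatment at 37 C.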
Hits are given with their value; – = inactive; ? = inconclusive; · = not tested or not shown. Calls come from the whole dose curve; as a rule, active = well fitted curve in the direction sought with a large enough effect; inconclusive = small, poorly fitted or top-dose-only effect, or another doubt; inactive = no such curve, though single readings can be large; an effect the other way counts as inactive or inconclusive.

SMILES | Vif-A3F inh | Vif-A3G inh | Epigenetic reg
Cc1noc(C)c1CSc1nc2ccccc2c(=O)n1-c1ccccc1 | – | 3.5µM | –
COc1cc(/C=C(\CC(=O)O)c2nc3ccccc3s2)ccc1OCC(=O)Nc1ccccc1F | – | – | ·
C=C[C@H]1CN2CC[C@@H]1C[C@H]2[C@@H](O)c1ccnc2ccc(OC)cc12 | · | · | –
COc1ccc(Cl)cc1NC(=O)CCCn1c(C)c2cnn(-c3ccccc3)c(=O)c2c1C | – | – | –
O=C(Nc1nc2c(s1)CN(Cc1ccccc1)CC2)C1CCC1 | – | – | –
Nc1c(C(=O)Nc2ccc(F)c(F)c2)sc2nc(-c3ccncc3)ccc12 | – | – | –
CC1(C)C2CC=C(/C=N/NC(=S)Nc3cccnc3)C1C2 (stereo not given) | – | – | –
CC(CC(=O)NCc1ccc(Cl)cc1Cl)CC1=NS(=O)(=O)c2ccccc2N1 (stereo not given) | – | – | –
COc1ccc(/C=C(/C(=O)c2ccc(Cl)cc2Cl)n2cncn2)cc1 | – | – | –
CN(C)c1ccc(/C=C/C(=O)c2ccc(O)cc2)cc1 | 7.9µM | ? | ·
Cc1ccc(-c2nc3cc(C(C)C)ccc3o2)cc1NC(=O)c1cccs1 | – | – | –
COc1ccc(-[n+]2c(C)cc(/C=C3\Sc4ccccc4N3C)cc2C)cc1 | – | ? | 3.2µM
Cc1cc(-c2cccs2)c2c(N)c(C(=O)c3ccc4c(c3)OCO4)sc2n1 | – | – | –
Cc1noc(/C=C/c2cccnc2)c1[N+](=O)[O-] | – | – | ·
C=C(c1ccc2ccccc2n1)c1cccs1 | · | – | ·
O=C(N=Nc1c(O)[nH]c2ccccc12)Nc1ccccc1 | – | – | ·
Cc1cc(C)c(NC(=O)C(C)n2nc(-c3ccc(C)c(C)c3)ccc2=O)c(C)c1 (stereo not given) | – | – | –
O=C(CN1CCCN(Cc2ccccc2F)S1(=O)=O)Nc1ccc(F)c(Cl)c1 | – | – | –
CCN(CC)S(=O)(=O)c1cc([N+](=O)[O-])ccc1N=Nc1c(O)[nH]c2ccccc12 | 12.6µM | – | 17.8µM
CCN1/C(=C/c2cc[n+](CCCS(=O)(=O)[O-])c3ccccc23)Sc2ccccc21 | ? | ? | 12.6µM
COc1ccc(S(=O)(=O)Nc2cccc(S(=O)(=O)N3CCCCCC3)c2)cc1 | – | – | –
Cc1cc(C)cc(NC(=S)NC(=O)C2CC2)c1 | 12.6µM | – | ·
C=Nc1ccc(/C=C/c2ccnc3ccccc23)cc1 | · | – | ·
CCCCN=C1NN=C(c2ccc3c(c2)OCCO3)CS1 | – | – | –
Oc1[nH]c2ccccc2c1N=Nc1ccccc1 | 25µM | ? | ?
SMILES | Vif-A3F inh | Vif-A3G inh | Epigenetic reg
Cc1cc2c(N=O)c(NO)ccc2[nH]1 | ? | 5.62µM | 15.8µM
Cc1ccccc1OCC(=O)N/N=C/c1ccc([N+](=O)[O-])o1 | – | – | –
COc1ccc(CCNC(=O)C(C)n2nc(C)c3sc4ccccc4c3c2=O)c(OC)c1 (stereo not given) | · | · | –
CCOc1ccc(CNCc2c(C(=O)O)n(Cc3ccc(OC)cc3)c3ccccc23)cc1 | – | – | –
COc1ccc(NC(=O)c2sc3nc(-c4cccnc4)ccc3c2N)cc1 | ? | – | ?
CCC(=O)Nc1ccc(CC)cc1-c1nc2ccccc2n(CC(=O)Nc2ccccc2C)c1=O | – | – | –
CCOC(=O)c1c(/N=C/N(C)C)sc(/C=N/Nc2ccccc2)c1-c1ccccc1 | – | – | 10µM
CCN(c1cc(C)cc(C)c1)S(=O)(=O)c1nnc(NC(=O)c2cccc(F)c2)s1 | – | – | –
O=[N+]([O-])/C(=C\Nc1ccccc1Cl)S(=O)(=O)c1ccccc1 | · | · | –
O=S1(=O)Nc2c(ccc3cccnc23)-c2ccccc21 | – | 7.1µM | ?
CC(C)(C)n1ncc2c(=O)n(Cc3ccc(F)c(C(F)(F)F)c3)cnc21 | · | – | ·
C[n+]1ccc(/C=C/c2c[nH]c3ccc(F)cc23)cc1 | 10µM | 8.91µM | ·
O=C(Nc1ccc(F)cc1F)c1ccc2c(c1)CCN2S(=O)(=O)c1ccc(Cl)cc1 | – | – | –
CN(C(=O)c1nn(C)c2c1COc1ccccc1-2)c1cccc(C(F)(F)F)c1 | – | – | –
CSc1nnc(C)c(/C=C/Nc2ccc(F)cc2)n1 | – | – | –
O=S(=O)(Nc1nc2ccccc2nc1Nc1cccc(S(=O)(=O)N2CCCCC2)c1)c1ccccc1 | 10µM | ? | –
N#CC(C#N)=C1C=C2C=C(N3CCOCC3)CCC2CC1 (stereo not given) | 11µM | – | 10µM
CCOC(=O)c1c(NC(=O)C(C)Sc2cn(CCNC(=O)c3ccc(OC)c(OC)c3)c3ccccc23)sc2c1CCC2 (stereo not given) | – | – | –
CC(C)(C)n1ncc2c(=O)n(Cc3ccc(C#N)cc3)cnc21 | · | – | ·
CN1C(=O)c2ccc(N3CCCC3)cc2C1=O | – | – | –
CC1(C)Cc2ccccc2C2CC(O)C(=O)N21 (stereo not given) | 25.1µM | ? | ?
O=[N+]([O-])c1ccc(O/N=[N+](\[O-])N2CCCC2)c([N+](=O)[O-])c1 | · | – | ·
CCCn1nc(-c2ccccc2)c2nc3ccccc3nc21 | ? | – | –
CN(C)Cc1c(O)ccc2cc(-c3nc4ccccc4n3C)c(=O)oc12 | – | – | ·
COc1ccc(NC(=O)c2sc3nc(C)cc(C)c3c2N)cc1 | – | – | ·
CCOc1ccc(S(=O)(=O)Nc2nc3ccccc3nc2Nc2ccc(OC)cc2)cc1 | – | – | –
Cc1ccccc1CNC(=O)C(=O)NCC(c1cccs1)S(=O)(=O)c1ccc(Cl)cc1 (stereo not given) | – | – | –
COc1ccc(C(=O)c2sc3nc(C)cc(-c4cccs4)c3c2N)cc1 | 22µM | 13µM | –
Cc1ccc2c(c1)NC(=O)CC(c1ccccc1)=N2 | – | – | –

Screens deposited in PubChem by National Center for Advancing Translational Sciences (NCATS).
